Measurements: PubChem BioAssay (NCATS)
Activity calls are given as the source filed them. The call rests on the fitted dose curve.

Biological target: Glucocorticoid receptor (Homo sapiens) (UniProt P04150)
Assay: GR-EFC Redistribution (AID 451)
Conditions: CHO-K1 GR-EFC translocation, beta-gal luminescence, 2 h
Source text: NIH Molecular Libraries Screening Centers Network [MLSCN]
NIH Chemical Genomics Center [NCGC]
The glucocorticoid receptor (GR) is a cytoplasmic receptor that belongs to the nuclear receptor family of ligand-dependent transcription factors. Upon glucocorticoid binding to its receptor, the glucocorticoid-GR complex translocates into the nucleus, where it binds as a dimer to specific DNA sequences (glucocorticoid response elements), enhancing or suppressing transcription of a wide variety of glucocorticoid-responsive genes. In addition to their important roles in normal physiology and metabolism, glucocorticoids are administered exogenously as treatments for a wide variety of allergic, autoimmune, and neoplastic conditions. Identification of compounds that modulate aspects of GR signalling would be useful in dissecting glucocorticoid response pathways as well as developing GR modulators with more targeted clinical effects.
Traditionally, GR modulators have been identified using receptor binding or direct transactivation assays. However, assays for glucocorticoid-dependent nuclear translocation can also be used to screen for compounds affecting GR signaling.
Immunocytochemical staining has been used to assay for GR translocation, but is not suitable for high throughout screening due to the multiple reagent addition and wash steps required. Recently, a novel cell-based GR assay in Enzyme Fragment Complementation (EFC) format was developed by DiscoveRx (Fremont, CA). The assay uses EFC of b-galactosidase (b-gal) as an indicator of GR-translocation in engineered CHO-K1 biosensor cells. The enzyme acceptor (EA) fragment of b-gal resides in the nucleus , as designed through the use of a proprietary set of sequence additions and modifications. The small peptide enzyme donor (ED) fragment of b-gal is fused directly to the C-terminus of GR, and is localized in the cytoplasm is the absence of receptor signaling. Upon binding to a GR ligand, the complex translocates to the nucleus, where intact enzyme activity is restored by complementation and b-gal activity is detected. We optimized this GR-EFC assay in homogenous 1536-well plate assay format for high throughput screening.
NCGC Assay Protocol Summary:
CHO-K1 cells stably expressing NLS-enzyme acceptor fragment (EA) of b-gal and GR-enzyme donor (ED) fragment of b-gal were maintained in F12 medium (Invitrogen, Carlsbad, CA) at 37 Celsius degrees under a humidified atmosphere containing 5% CO2 and 95% air. The medium contained 10% FBS, 2 mM L-glutamine, 50 U/ml penicillin 50 ug/ml streptomycin, and 250 ug/ml hygromycin and 500 ug/ml G418 (Invitrogen).
GR-translocation was measured beta-gal enzyme activity using the PathHunter Detection Kit containing cell membrane permeablizing reagent and beta-gal substrate (DiscoveRx, Fremont, CA). All compounds were screened as titrations from 0.6 nM to 46 uM final concentration. The assay was performed in 1536-well format as follows:
5 uL cell suspension (1,000 cells)/well
Incubation at 37 Celsius degrees for two hours
1.25 uL 1X detection buffer from the kit supplied by DiscoveRx
Incubation at room temperature for one hour
Read plate in luminescence mode in ViewLux plate reader (PerkinElmer)
Keywords: NIH Roadmap, MLSCN, MLI, MLSMR, GR-EFC, GREFC, qHTS, NCGC
Potency means the concentration at half of the fitted maximal effect.

Sequence of Glucocorticoid receptor (Homo sapiens) (P04150 whole entry, looked up): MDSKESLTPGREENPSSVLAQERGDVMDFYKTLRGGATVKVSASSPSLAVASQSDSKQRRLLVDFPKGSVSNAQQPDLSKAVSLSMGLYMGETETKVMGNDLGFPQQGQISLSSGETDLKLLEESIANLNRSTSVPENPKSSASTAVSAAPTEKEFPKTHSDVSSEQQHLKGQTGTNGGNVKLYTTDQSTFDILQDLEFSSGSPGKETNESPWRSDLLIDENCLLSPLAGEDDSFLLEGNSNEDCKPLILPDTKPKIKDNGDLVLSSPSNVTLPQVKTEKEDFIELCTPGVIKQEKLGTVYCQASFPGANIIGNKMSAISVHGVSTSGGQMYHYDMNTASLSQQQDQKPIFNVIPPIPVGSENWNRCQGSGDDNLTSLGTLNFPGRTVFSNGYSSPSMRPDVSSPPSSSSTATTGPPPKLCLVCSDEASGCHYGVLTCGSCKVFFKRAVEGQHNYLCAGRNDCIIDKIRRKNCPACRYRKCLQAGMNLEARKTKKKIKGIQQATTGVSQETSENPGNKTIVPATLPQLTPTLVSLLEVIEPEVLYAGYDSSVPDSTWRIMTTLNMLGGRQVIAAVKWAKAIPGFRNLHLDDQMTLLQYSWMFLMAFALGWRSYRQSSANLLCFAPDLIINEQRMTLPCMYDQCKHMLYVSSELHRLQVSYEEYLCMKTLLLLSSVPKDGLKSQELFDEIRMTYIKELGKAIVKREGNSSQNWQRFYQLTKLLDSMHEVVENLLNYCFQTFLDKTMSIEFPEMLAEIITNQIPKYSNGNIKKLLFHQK

Potency, inactive:
CC(C)C[C@@H](CC(=O)N[C@@H](CCC(=O)O)CC(=O)O)NC(=O)[C@@H]1CNCC[C@H]1NC(=O)C[C@@H](NC(=O)C[C@H](Cc1c[nH]c2ccccc12)NC(=O)[C@@H]1CNCC[C@H]1N)C(C)C > 46 µM
NCCC[C@@H](CC(=O)N[C@@H]1CCCC[C@H]1C(=O)N[C@H](CC(=O)N[C@@H](CCC(=O)O)CC(=O)O)Cc1c[nH]c2ccccc12)NC(=O)C[C@H](Cc1ccccc1)NC(=O)[C@@H]1CNCC[C@H]1N > 46 µM
CC(=O)[C@H]1[C@H]2[C@H](C(=O)[C@@H]3OC[C@H]2O3)[C@@H]2c3ccccc3C=CN12 > 46 µM
O=C1C[C@H](c2ccccc2)Oc2cc(O)cc(O)c21 > 46 µM
COc1ccc(-n2c(=O)c(CCc3ccccc3)nc3cnc(N4CCNCC4)nc32)cc1 > 46 µM
O=c1c(O)c(-c2ccc(O)cc2)oc2ccc(O)cc12 > 46 µM
CC(C)C[C@@H](CC(=O)N[C@H](CC(=O)N[C@@H]1CCCC[C@H]1C(=O)N[C@H](CC(=O)N[C@@H](CCC(=O)O)CC(=O)O)CC(C)C)C(C)C)NC(=O)[C@@H]1CCCC[C@H]1N > 46 µM
CC(C)[C@@H](CC(=O)N[C@@H]1CCCC[C@H]1C(=O)N[C@H](CC(=O)N[C@@H](CCC(=O)O)CC(=O)O)Cc1ccccc1)NC(=O)C[C@H](Cc1c[nH]c2ccccc12)NC(=O)[C@@H]1CNCC[C@H]1N > 46 µM
CC(C)[C@@H](CC(=O)N[C@@H]1CCNC[C@H]1C(=O)N[C@H](CC(=O)N[C@@H](CCC(=O)O)CC(=O)O)Cc1c[nH]c2ccccc12)NC(=O)C[C@H](Cc1ccccc1)NC(=O)[C@@H]1CCCC[C@H]1N > 46 µM
O[Si@](CCCN1CCCCC1)(c1ccc(F)cc1)C1CCCCC1 > 46 µM
NCCC[C@@H](CC(=O)N[C@@H]1CCCC[C@H]1C(=O)N[C@H](CC(=O)N[C@@H](CCC(=O)O)CC(=O)O)Cc1ccccc1)NC(=O)C[C@H](CO)NC(=O)[C@@H]1CCCC[C@H]1N > 46 µM
O=c1c(O)c(-c2ccc(O)cc2)oc2cc(O)ccc12 > 46 µM
CN1CCc2cc(O)c(O)cc2[C@H](c2ccccc2)C1 > 46 µM
NCCC[C@@H](CC(=O)N[C@@H]1CCCC[C@H]1C(=O)N[C@H](CC(=O)N[C@@H](CCC(=O)O)CC(=O)O)Cc1ccccc1)NC(=O)C[C@H](Cc1ccccc1)NC(=O)[C@@H]1CCCC[C@H]1N > 46 µM
NC[C@@H]1O[C@@H](O[C@H]2[C@@H](O)[C@H](O[C@@H]3[C@H](O)[C@H](N)C[C@H](N)[C@H]3O[C@@H]3O[C@@H](CO)[C@H](O)[C@H](O)[C@@H]3N)O[C@H]2CO)[C@H](N)[C@H](O)[C@@H]1O > 46 µM
C=CCN1CCc2c(cc(O)c(O)c2Br)[C@H](c2ccccc2)C1 > 46 µM
CC(C)C[C@@H](CC(=O)N[C@@H](CCC(=O)O)CC(=O)O)NC(=O)[C@@H]1CCCC[C@H]1NC(=O)C[C@H](CCCN)NC(=O)C[C@H](CO)NC(=O)[C@@H]1CNCC[C@H]1N > 46 µM
NC(=O)/C(=C\c1ccncc1)c1cccc2ccccc12 > 9.22 µM
CC(C)C[C@@H](CC(=O)N[C@@H](CCCN)CC(=O)N[C@@H]1CCCC[C@H]1C(=O)N[C@H](CC(=O)N[C@@H](CCC(=O)O)CC(=O)O)CC(C)C)NC(=O)[C@@H]1CNCC[C@H]1N > 46 µM
CCCCCCCCN[C@@H](C)[C@H](O)c1ccc(SC(C)C)cc1 > 20.6 µM
CC(C)[C@@H](CC(=O)N[C@@H]1CCCC[C@H]1C(=O)N[C@H](CC(=O)N[C@@H](CCC(=O)O)CC(=O)O)Cc1c[nH]c2ccccc12)NC(=O)C[C@H](CO)NC(=O)[C@@H]1CCCC[C@H]1N > 46 µM
C=C(CO)[C@H]1Cc2c(ccc3c2O[C@H]2COc4cc(OC)c(OC)cc4[C@@H]2C3=O)O1 > 46 µM
CCCN(CCc1ccccc1)[C@H]1CCc2c(O)cccc2C1 > 46 µM
CC(C)[C@@H](CC(=O)N[C@@H]1CCNC[C@H]1C(=O)N[C@H](CC(=O)N[C@@H](CCC(=O)O)CC(=O)O)Cc1c[nH]c2ccccc12)NC(=O)C[C@H](Cc1ccccc1)NC(=O)[C@@H]1CNCC[C@H]1N > 46 µM
CCCCCCCCCCCCCCCCCC(=O)O[C@H](CC(=O)O)C[N+](C)(C)C > 46 µM
CC(C)[C@@H](CC(=O)N[C@@H]1CCNC[C@H]1C(=O)N[C@H](CC(=O)N[C@@H](CCC(=O)O)CC(=O)O)Cc1c[nH]c2ccccc12)NC(=O)C[C@H](CO)NC(=O)[C@@H]1CNCC[C@H]1N > 46 µM
COCCNc1nc(-c2ccc(N(C)C)cc2)nc2ccccc12 > 46 µM
C[C@@H]1C(=O)O[C@H]2[C@@H](O)[C@@]34[C@H]5C[C@H](C(C)(C)C)[C@@]36[C@H](OC(=O)[C@@H]6O)O[C@@]4(C(=O)O5)[C@@]12O > 46 µM
CCCCCCCCCC(=O)N[C@@H](CN1CCOCC1)[C@@H](O)c1ccccc1 > 46 µM
CCOC(=O)C1=C(C)NC(C)=C(C(=O)OC)[C@H]1c1cccc(Cl)c1Cl > 46 µM
CC(C)C[C@@H](CC(=O)N[C@@H](CCC(=O)O)CC(=O)O)NC(=O)[C@@H]1CCCC[C@H]1NC(=O)C[C@H](CCCN)NC(=O)C[C@H](Cc1ccccc1)NC(=O)[C@@H]1CCCC[C@H]1N > 46 µM
CC(C)C[C@@H](CC(=O)N[C@H](CC(=O)N[C@@H]1CCNC[C@H]1C(=O)N[C@H](CC(=O)N[C@@H](CCC(=O)O)CC(=O)O)Cc1ccccc1)C(C)C)NC(=O)[C@@H]1CNCC[C@H]1N > 46 µM
O=c1cc(-c2ccc(O)c(O)c2)oc2cccc(O)c12 > 46 µM
CC(=O)O[C@]12CC[N@+]3(C)CCCC[C@@H]3[C-]1Nc1ccccc12 > 9.22 µM
CC(=O)N[C@H](Cc1c[nH]c2ccccc12)C(=O)O > 9.22 µM
COc1cc(/C=C\C(=O)CC(=O)/C=C\c2ccc(O)c(OC)c2)ccc1O > 46 µM
CCCCCCCCCCCCCCCCCC(=O)NC[C@@H](COP(=O)([O-])OCC[N+](C)(C)C)OCC > 46 µM
COc1cc2oc(-c3ccccc3)cc(=O)c2cc1O > 46 µM
C[C@H](N)C1CCC(C(=O)Nc2ccncc2)CC1 (stereo not given in full) > 46 µM
CC(C)C[C@@H](CC(=O)N[C@@H](CCCN)CC(=O)N[C@@H]1CCNC[C@H]1C(=O)N[C@H](CC(=O)N[C@@H](CCC(=O)O)CC(=O)O)CC(C)C)NC(=O)[C@@H]1CNCC[C@H]1N > 46 µM
